The campaign covered roughly 16,000 compounds. About 5,100 (32%) were called active. About 25% were inconclusive and are not listed. The call rests on the fitted dose curve; in most records, active means well fitted curve in the direction sought with a large enough effect; inconclusive means small, poorly fitted or top-dose-only effect, or effect the other way; inactive means no such curve, though single readings can be large or run the other way. Some of the results follow.
molecular target: Cytochrome P450 3A4 (Homo sapiens) (UniProt P08684); experiment: Cytochrome panel assay with activity outcomes; conditions: recombinant CYP, pro-luciferin dealkylation, luminescence, p450-cyp3a4; series mostly up to 57.1 µM
Sequence (P08684 whole entry, looked up): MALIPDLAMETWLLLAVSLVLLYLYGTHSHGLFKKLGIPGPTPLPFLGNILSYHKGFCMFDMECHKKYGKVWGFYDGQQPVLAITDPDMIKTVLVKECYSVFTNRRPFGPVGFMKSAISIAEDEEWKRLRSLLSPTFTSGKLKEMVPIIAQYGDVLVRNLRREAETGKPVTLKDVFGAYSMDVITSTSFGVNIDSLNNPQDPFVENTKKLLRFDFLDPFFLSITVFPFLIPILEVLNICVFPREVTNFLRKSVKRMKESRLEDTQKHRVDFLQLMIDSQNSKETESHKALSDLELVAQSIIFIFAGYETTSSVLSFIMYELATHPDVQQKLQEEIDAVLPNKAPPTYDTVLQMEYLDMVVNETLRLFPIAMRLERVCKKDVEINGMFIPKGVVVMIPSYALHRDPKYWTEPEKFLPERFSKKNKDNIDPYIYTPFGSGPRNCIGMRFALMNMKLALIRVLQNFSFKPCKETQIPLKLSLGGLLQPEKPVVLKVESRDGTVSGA
On the % scale 0 is the no-effect control and ±100 the full control effect.

activity, negative = inhibition, inactive:
O=C(Oc1ccccc1N1C(=O)C2CCCCC2C1=O)c1ccccc1 (stereo not drawn) -1.02% [at 2.29 µM], O=C(O)CSSCC(=O)O -6.12% [at 11.4 µM], O=[N+]([O-])c1ccc(S(=O)(=O)Cc2ccccc2)c2nonc12 -16.7% [at 11.4 µM], C[N+]1(CCC[N+]2(C)C[C@H]3[C@H](C2)[C@H]2C=C[C@@H]3CC2)CCOCC1 (stereo partly drawn) 31.7% [at 11.4 µM], COCCN(C(=O)c1ccco1)c1nnc(-c2ccc(OC)cc2)s1 -28.3% [at 2.29 µM], COc1ccc(S(=O)(=O)N2CCCCCC2)cc1N(C)S(=O)(=O)c1ccc(Cl)cc1 -26.2% [at 2.29 µM], CC(C)NC(=O)COC(=O)c1cc(=O)[nH]c2ccccc12 1.83% [at 2.29 µM], CCCCc1ccc(NC(=S)NCc2cccs2)cc1 -10% [at 2.29 µM], Cc1c(S(=O)(=O)O)ccc(N=Nc2c(O)c(C(=O)O)cc3ccccc23)c1Cl 1.31% [at 11.4 µM], CCCC1c2c(ccc3ccccc23)Oc2ccc3ccccc3c21 -11.1% [at 11.4 µM], CC(=O)Nc1nc(NC(C)=O)c2[nH]c(CO)nc2n1 -3.45% [at 11.4 µM], Cc1ccc(N(Cc2ccccc2)Cc2ccccc2)cc1 -22.6% [at 11.4 µM], Cc1cc2nc3[nH]c4c(Cl)cc(Cl)cc4c3nc2cc1C -18.7% [at 11.4 µM], CCCc1cc(=O)oc2c(CN3CCOCC3)c(O)ccc12 1.81% [at 2.29 µM], CCN(CC)CCc1nc(-c2ccccc2)no1 -1.29% [at 25.6 µM], NC(Cc1ccccc1)=NCC(=O)O -0.223% [at 11.4 µM], O=C(O)Cc1c(O)ccc2ccccc12 -10.5% [at 11.4 µM], O=C(O)C/C(=C\c1ccccc1)C(=O)O -16.3% [at 11.4 µM], CCOC(=O)N/N=C(/C)c1ccc([N+](=O)[O-])o1 -3.74% [at 2.29 µM]

AC50, inactive:
CCCCOc1ccc(CN2CCC(O)CC2)cc1, Fc1ccc(CN(C2=NCCN2)c2c(Cl)cccc2Cl)cc1, Cc1cc(/C=C(/C#N)C(=O)Nc2ccccc2)c(C)n1-c1cccnc1, CN(Cc1cnc2nc(N)nc(N)c2n1)c1ccc(C(=O)N[C@H](CCC(=O)O)C(=O)O)cc1, CC(C)NC[C@H](O)c1cc(O)cc(O)c1, C[C@@H](NCc1cc(Br)cc2[nH]c(=O)c(=O)[nH]c12)P(=O)(O)O, CON1C(=O)C(=O)N(OC)C(C)(C)C1C (stereo not drawn), Cc1cc(=O)[nH]c2c1c(C)nn2C1CCOC(C)(C)C1 (stereo not drawn), CCNC(=S)NNC(=O)Cc1ccccc1, CCC(C)(C)NC(=O)c1ccc2c(c1)N(CC(=O)OC)C(=O)C(C)(C)O2, O=C(CSCc1c(F)cccc1Cl)NCC1CCCO1 (stereo not drawn), Cc1cc2c(ncn2Cc2ccccc2)c([N+](=O)[O-])c1C, CN(C)c1ccc(/C=C2/C(=O)N(c3ccc([N+](=O)[O-])cc3)N=C2N2CCOCC2)cc1, COc1ccc(-n2c(=O)c(-c3ccccc3)nc3cnc(N4CCOCC4)nc32)cc1, Cc1cc(=O)oc(C)c1C(=O)N1CCCCC1, COC(=O)c1cc2c(ccn2-c2ccc(F)cc2)n1CC(C)C, CC1(C)OC(=O)NC1=O, O=C1C(=O)c2ccccc2C(O)=C1C1CCC(c2ccc(Cl)cc2)CC1 (stereo not drawn), N#CCCn1c(=O)c(-c2ccc(F)cc2)nc2cnc(N3CCOCC3)nc21, CC(C)N(CCNC(=O)C1CCC(=O)N1Cc1ccc(F)cc1)Cc1ccccc1 (stereo not drawn), CC1CCN(CC(=O)Nc2cccc([N+](=O)[O-])c2)CC1, Cc1ccc(C(=O)NC2CCCCC2)cc1, C=CCOc1cccc(/C=N/NC(=O)C(=O)NCc2ccco2)c1, Cc1ccccc1/C=N\NC(=O)c1csnn1, Fc1ccccc1OCCCCSc1ncccn1, Cc1ccc(C)c(S(=O)(=O)NC(CC(C)C)C(=O)O)c1 (stereo not drawn), O=C(O)c1ccccc1-c1ccc(/C=c2\sc3nc4cc(Br)cnc4n3c2=O)o1, Cc1ccccc1C(=O)NNC(=O)c1ccoc1C, O=C(/C=C/c1ccc(Cl)cc1)NCCN1CCOCC1, CN(C)c1nc2c(c(=O)[nH]c(=O)n2C)n1Cc1ccccc1Br, O=C1/C(=N\O)Cc2ccccc21, CCNc1ncc2nc(-c3ccc(F)cc3)c(=O)n(C)c2n1, CN1CCN(c2cc(-c3ccccc3C(F)(F)F)ncn2)CC1, CCN[C@@H]1C[C@H](C)S(=O)(=O)c2sc(S(N)(=O)=O)cc21, CCc1ccc(-c2ccc(C(=O)C(F)(F)F)[nH]2)cc1, CC(C)NC[C@@H](O)COc1ccc(CCOCC2CC2)cc1

AC50, active:
O=C(NCCc1ccccn1)c1cc(C(=O)C2CCCCC2)c[nH]1 10 µM, CN(C)C(=O)c1ccc(-c2nc(NCc3ccccc3)c3ccccc3n2)cc1 15.8 µM, CN(C)C(=O)c1ccc(-c2nc(NCc3cccnc3)c3ccccc3n2)cc1 12.6 µM, CN(C)c1ncc2nc(CCc3ccccc3)c(=O)n(-c3ccccc3)c2n1 6.31 µM, COc1ccc(C2C(=O)N(C3CCCCCC3)CC(=O)N2Cc2ccccc2)cc1OC (stereo not drawn) 4.47 µM, CCC(CC)C(=O)Nc1cccc(/C(C)=N/NC(=O)c2c(Br)cnn2C)c1 14.1 µM, COc1cc2c(cc1OC)CN(CC(=O)Nc1ccc3c(c1)OCO3)CC2 3.55 µM, CC(C)(C)OC(=O)NCCc1nnc(SCC(=O)Nc2cccc(Cl)c2)o1 11.2 µM, N#Cc1cccc(-c2cc(NCc3cccnc3)ncn2)c1 2.51 µM, Cc1ccccc1-c1ccc2ncnc(N(C)C)c2c1 3.16 µM, COc1ccc(CNc2cc(-c3cccc(NS(C)(=O)=O)c3)ncn2)c(OC)c1 2.51 µM, CCCN1C(=O)C(Cc2nc3ccccc3c(=O)n2C)c2ccccc21 (stereo not drawn) 7.94 µM, CCOC(=O)C(C)Sc1nnc(CNC(=O)c2ccc(OC)cc2)n1C1CCCCC1 (stereo not drawn) 0.891 µM, COc1ccccc1-c1cncnc1NCc1cccnc1 0.501 µM, CO[C@H]1COC(=O)[C@H](C)NC(=O)C/C=C\[C@@H](C)[C@@H](NS(=O)(=O)c2ccc(C)cc2)COC(=O)[C@H](OCc2ccccc2)/C=C\[C@@H]1C 3.16 µM, Oc1ccc(C2Nc3cccc4cccc(c34)N2)c(O)c1 15.8 µM, CCOc1cc(C)ccc1OCc1nnc(SCC(=O)c2cccc([N+](=O)[O-])c2)n1CC 2.82 µM, CCCC(=O)Nc1cccc(Oc2nc(C)cc(C)c2C#N)c1 14.1 µM, CCCn1nc(C(=O)NCC(C)(C)N2CCOCC2)c2ccccc2c1=O 7.08 µM, COc1cccc(Nc2ncc3ncc(=O)n(CCC#N)c3n2)c1 15.8 µM, Fc1ccc(Nc2nc(-c3ccoc3)nc3ccccc23)cc1 3.98 µM, Cc1ccccc1-c1nccc(-n2ccnc2)n1 1 µM, COc1cc(/C=C(/C#N)c2nc3ccccc3[nH]2)ccc1Oc1ncccc1[N+](=O)[O-] 1.58 µM, COC(=O)[C@H]1C[C@@H]1[C@H](NC(=O)Oc1ccc(F)cc1)c1ccccc1 15.8 µM, CCOC(=O)c1sc(N(Cc2ccccc2)C(=O)CN2C(=O)CN(C)C2=O)nc1C 12.6 µM, CC(=O)NCCNc1ncnc2ccc(-c3ccccc3C)cc12 12.6 µM, O=c1c(-c2ccc(F)cc2)nc2cnc(N3CCNCC3)nc2n1Cc1cccs1 10 µM, CCOC(=O)c1cc2sc(C)cc2n1CC(=O)N1CCN(C(=O)c2ccco2)CC1 14.1 µM, O=C(c1ccncc1)N1CCC2(CC1)CN(Cc1cc(C(F)(F)F)cc(C(F)(F)F)c1)C2 5.01 µM, COc1cccc(-c2nccc(N(C)Cc3ccco3)n2)c1 20 µM, CC1=N/C(=C\c2ccc([N+](=O)[O-])cc2)C(=O)N1c1ccc(Br)c(C)c1 2.82 µM, COC(=O)[C@@]1(Cc2ccc(OC)cc2)[C@H]2c3cc(C(=O)N4CCCC4)n(Cc4cc(F)cc5c4OCOC5)c3C[C@H]2CN1C(=O)c1ccccc1 2.51 µM, COc1cccc(N2CCN(C(=S)Nc3cccc(C)c3)CC2)c1 3.55 µM, Cc1cc(C)cc(-n2nnnc2SCC(=O)Nc2nc(-c3ccc(F)cc3)cs2)c1 1.58 µM, CN1C(=O)/C(=C\c2ccccc2)Sc2ccc(C(=O)N3CCN(c4ccccn4)CC3)cc21 14.1 µM, O=C(NC1CCCC1)C(c1ccsc1)N(Cc1ccccc1)C(=O)Cc1cccs1 (stereo not drawn) 2 µM, COc1cc(-n2ccnc2SC)c(Cl)cc1Cl 14.1 µM, COc1ccc2[nH]cc(CCNc3ncncc3-c3cccnc3)c2c1 0.794 µM, CCOc1ccc(CC(=O)Nc2sc(Cc3ccccc3)c(C)c2C(N)=O)cc1OCC 20 µM, CN(Cc1ccco1)c1cc(-c2cccc(NS(C)(=O)=O)c2)ncn1 15.8 µM, CC(=O)Nc1ccc(OCC(O)Cn2cnc3ccccc32)cc1 (stereo not drawn) 14.1 µM, COc1ccc(-n2c(=O)c(C)nc3cnc(Oc4ccccc4)nc32)cc1 15.8 µM, CCCCOc1ccc(C(=O)N/C(=C\c2cccc([N+](=O)[O-])c2)C(=O)OCCC)cc1 1 µM

Source: PubChem BioAssay AID1851 (National Center for Advancing Translational Sciences (NCATS), 2009)
